Bioassay records: PubChem BioAssay, National Center for Advancing Translational Sciences (NCATS)
TDP1 cell CPT: growth inhibition of DT40 Tdp1-/-;hTDP1 cells with camptothecin (screen for TDP1 inhibitors); hit rate 12% among 420,000; AID 686979; Potency, µM (doses to about 46.2 µM), usual class: inhibitors; chicken DT40 Tdp1-/-;hTDP1 cells + 20 nM CPT, ATP luminescence, 48 h; note: nearly all actives have a fitted effect of over 55% in size
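Chicken DT40 Tdp1-/- cells complemented with human TDP1, 400 cells/well, exposed to compounds plus 20 nM camptothecin for at least 48 h at 37 C; viability read as ATP content by CellTiter-Glo luminescence.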
CtBP-E1A blk: CtBP/E1A binding inhibition; AlphaScreen GST-E1A/His-CtBP binding, 1536-well; active compounds read low; activity change, % (test concentration not listed); hit rate 0.49% among 340,000; in the data active = activity change below about -65%; inconclusive = mostly about -30% to -63%
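Protein mix (5X: 125 nM each GST-E1A, His-CtBP) was incubated with pinned compound 2 h at 37 deg C in dark, in 50 mM Tris pH 8.0 buffer with 300 mM NaCl. Glutathione donor and nickel acceptor beads followed; AlphaScreen signal read after 1 h.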
TDP1 inh: inhibitors of human tyrosyl-DNA phosphodiesterase TDP1; hit rate 0.28% among 350,000; Q9NUW8; recombinant TDP1, AlphaScreen DNA substrate cleavage; Potency, µM (doses to about 130 µM), most hits filed as inhibitors; AID 485290; note: nearly all actives have a fitted effect of over 40% in size
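Signal: AlphaScreen proximity between streptavidin donor and anti-FITC acceptor beads on intact substrate. Reaction: Tdp1 1 nM, substrate 15 nM final, 5 min RT after 15 min compound preincubation.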
IL1B secr inh: blocks inflammasome-driven IL-1 beta release; THP-1 LPS/ATP IL-1B secretion, AlphaLISA, 16 h; active compounds read low; activity change, % at 57.5 µM; hit rate 4.7% among 360,000; AID 743279; in the data active = activity change below about -50%; inconclusive = mostly about -30% to -49%
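THP-1 cells pretreated 1 hr with compounds (up to 57.5 uM final), then stimulated with LPS (250 ng/mL final) plus ATP (1.25 mM final); secreted IL-1B measured by AlphaLISA after 16 hr, decreased signal indicating inhibition.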
Six1-Eya2 inh: inhibitors of human Six1/Eya2 interaction; AlphaScreen GST-Six1/His-Eya2 binding, biochemical; active compounds read low; activity change, % (test concentration not listed); hit rate 0.56% among 360,000; in the data active = activity change below about -65%; inconclusive = mostly about -30% to -63%
Target sequence (O00167 whole entry, looked up): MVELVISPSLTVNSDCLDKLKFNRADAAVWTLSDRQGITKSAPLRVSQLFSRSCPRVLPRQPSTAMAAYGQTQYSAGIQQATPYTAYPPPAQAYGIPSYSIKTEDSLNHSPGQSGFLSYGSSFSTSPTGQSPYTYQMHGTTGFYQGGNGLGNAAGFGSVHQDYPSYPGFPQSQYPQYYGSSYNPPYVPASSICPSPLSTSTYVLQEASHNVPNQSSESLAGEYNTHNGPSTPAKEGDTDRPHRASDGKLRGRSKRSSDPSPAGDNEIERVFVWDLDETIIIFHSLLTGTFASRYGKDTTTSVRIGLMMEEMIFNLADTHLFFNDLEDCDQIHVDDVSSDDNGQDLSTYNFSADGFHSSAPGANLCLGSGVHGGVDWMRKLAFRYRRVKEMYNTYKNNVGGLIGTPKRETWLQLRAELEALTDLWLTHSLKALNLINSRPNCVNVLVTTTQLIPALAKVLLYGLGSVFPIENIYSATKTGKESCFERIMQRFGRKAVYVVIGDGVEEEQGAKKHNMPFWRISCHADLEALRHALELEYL
Target sequence (Q15475 whole entry, looked up): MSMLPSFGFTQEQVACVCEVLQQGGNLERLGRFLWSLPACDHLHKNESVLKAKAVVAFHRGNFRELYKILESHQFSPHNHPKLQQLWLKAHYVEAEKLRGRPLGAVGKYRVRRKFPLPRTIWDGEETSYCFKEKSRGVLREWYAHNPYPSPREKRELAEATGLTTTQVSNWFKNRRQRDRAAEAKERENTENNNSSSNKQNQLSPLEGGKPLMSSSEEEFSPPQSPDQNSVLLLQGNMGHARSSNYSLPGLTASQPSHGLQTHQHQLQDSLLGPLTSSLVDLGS
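Compounds are tested against tagged Six1 and Eya2 proteins bridged by glutathione donor and nickel acceptor beads; after a one-hour incubation at 37 °C without light, AlphaScreen emission is recorded.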
DT40 TDP1 no CPT: qHTS for Inhibitors of human tyrosyl-DNA phosphodiesterase 1 (TDP1): qHTS in cells in absence of CPT. hit rate 15% among 420,000. Potency, µM (titrated, usually from 46.2 µM), most hits filed as inhibitors. DT40 Tdp1-/- hTDP1 cells, no CPT, ATP luminescence, 48 h; note: nearly all actives have a fitted effect of over 55% in size
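Chicken DT40 Tdp1-/- cells stably complemented with human TDP1 were seeded at 400 cells/well with DMSO in place of 20 nM camptothecin. After compound pinning, cells grew at least 48 hr at 37 °C; viability read by CellTiter-Glo luminescence.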
Numbers stand for hits; i = inactive; ? = inconclusive; nt = not tested or not shown; [ ] = remark or other dose. Most compounds without a hit are left out; they make up all but 18% or so of the library. Unless noted, calls come from the whole dose curve; as a rule, active = well fitted curve in the direction sought with a large enough effect; inconclusive = small, poorly fitted or top-dose-only effect, or another doubt; inactive = no such curve, though single readings can be large; an effect the other way counts as inactive or inconclusive.

SMILES | TDP1 cell CPT | CtBP-E1A blk | TDP1 inh | IL1B secr inh | Six1-Eya2 inh | DT40 TDP1 no CPT
COc1ccc(-c2cn3c(C)c(C(=O)Nc4cccc(C)n4)sc3n2)cc1 | ? | i | i | i | i | 23.1µM
COc1ccc(CCNC(=O)C(=O)NCC2OCCN2S(=O)(=O)c2ccc3c(c2)OCCO3)cc1 (stereo unspecified) | 20.6µM | i | i | i | i | 16.4µM
CN(c1ccccc1)S(=O)(=O)c1ccc(NC(=O)c2cccs2)cc1 | ? | nt | i | -60.2 | i | ?
CCOC(=O)C1=C(COC(=O)CSc2ccc(Br)cc2)NC(=O)NC1C (stereo unspecified) | ? | i | i | i | i | i
O=c1cc(C(F)(F)F)[nH]c2ccccc12 | ? | nt | i | i | i | 20.6µM
CN1C(=O)NC2(O)C(=O)c3ccccc3C12O (stereo unspecified) | 11.6µM | i | i | i | i | 10.3µM
COc1ccc(OC)c(NC(=O)C(C)n2c(=O)cc(C)c3c(C)nn(-c4ccccc4)c32)c1 (stereo unspecified) | i | nt | i | nt | nt | i
CCN1C(=O)[C@H]2[C@H]3[C@H](O)[C@H](O)C/C(=N/O[C@@H](C)c4cn([C@H]5COC[C@H]5O)nn4)[C@@H]3CC[C@@H]2C1=O | nt | nt | i[21 µM] | nt | nt | nt
Cc1cccc(C(=O)Nc2cc(NC(=O)c3cccs3)ccc2C)c1 | ? | i | nt | i | i | ?
COc1ccc(NS(=O)(=O)c2ccc(N3CCCCC3)c(NC(=O)C(C)NC(N)=O)c2)cc1 (stereo unspecified) | ? | i | i | i | i | ?
CNc1ccc(Br)cc(C(=O)/C=C/c2ccc(OC)cc2OC)c1=O | 9.2µM | i | nt | ? | i | 14.6µM
Cc1oc(-c2cccc(Br)c2)nc1Cn1c(SCc2cccc(F)c2)nc2cccnc21 | ? | nt | i | nt | nt | 20.6µM
Cc1ccc(C)n1-c1ccc(C(=O)NC2CCN(Cc3ccccc3)CC2)cc1 | ? | i | i | -59 | i | 21µM
COC(=O)c1ccc(C(=O)OC)c(NC(=O)CCC(=O)O)c1 | i | i | i | i | i | i
COc1ccc(CN2CCc3c(c(=O)n4ncc(C(=O)N5CCN(c6ccc(F)cc6)CC5)c4n3C)C2)cc1 | 2.31µM | nt | i | nt | nt | 1.84µM
COC(=O)c1ccc(CSc2nc3c(cnn3-c3ccc(C)c(C)c3)c(=O)[nH]2)o1 | ? | i | i | i | i | 25.9µM
COc1cc(NC(=O)CSc2cc(=O)n(C)c3ccccc23)cc(OC)c1OC | 10.3µM | nt | i | nt | nt | ?
CC(C)(C)C1CCc2c(C(=O)N/N=C/c3cccs3)csc2C1 (stereo unspecified) | 14µM | i | i | i | i | ?
Cc1ccc(S(=O)(=O)Nc2ccc(-c3nc4cc(NS(=O)(=O)c5ccc(C)cc5)ccc4o3)cc2)cc1 | nt | nt | i | nt | nt | nt
C=CCOC(=O)C1=C[C@@H](c2ccc(C(F)(F)F)cc2)[C@H](CCCO)[C@@H](OCC)O1 | 23.1µM | i | i | i | i | 11.6µM
CCC(C)Sc1ccc([C@@H]2[C@@H]3C(=O)N(CC)C(=O)[C@@H]3[C@]3(C(=O)OC)CCCCN23)cc1OC (stereo partly specified) | ? | i | i | i | i | ?
OCC1(CCOc2ccccc2)CCN(Cc2ccc3c(c2)OCCO3)CC1 | i | i | i | i | i | i
COC(=O)c1ccccc1NC(=O)C1CC=CCC1C(=O)O (stereo unspecified) | i | i | nt | i | i | ?
COc1ccc(CNC(=O)c2ccc(CN3C(=O)C(C)=C(c4ccc(C)cc4)S3(=O)=O)cc2)cc1 | ? | nt | i | nt | nt | ?
Cc1onc(-c2ccccc2Cl)c1C(=O)NCC(=O)O | i | i | i | i | i | i
CCOC(=O)Nc1ccc2c(CN3CCN(S(=O)(=O)c4ccccc4)CC3)cc(=O)oc2c1 | 13µM | i | i | i | i | ?
O=C1C(=O)N(CCO)C(c2ccccc2[N+](=O)[O-])/C1=C(\O)c1ccccc1 (stereo unspecified) | i | i | nt | i | i | i
C=CCN(CC=C)CC(O)Cn1c2ccccc2c2ccccc21 (stereo unspecified) | ? | i | i | -74 | i | 23µM
COCCN1CCN(Cc2cn(C)nc2-c2ccc(Oc3ccccc3)cc2)CC1 | ? | i | nt | ? | i | i
